# Pf growth 48h: inhibits P. falciparum growth in the first generation, 48 h | P. falciparum luciferase growth in erythrocytes, 48 h | Potency, µM (top dose mostly 28.7 µM), for inactives: at the top dose activity change, negative = inhibition, usual class: inhibitors | 5.9% of 310,000 active; note: potency is the fitted concentration of half-maximal effect; % is set by controls: 0 for no effect and ±100 for the full control effect
#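 First compound was added to culture medium, then infected red cells at 0.1% parasitemia and 2% hematocrit (final). After incubation at 37 C under 5% CO2, luciferase detection reagent was dispensed and light output recorded.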
# Cycloheximide cs: affects cycloheximide protein synthesis inhibition readout, counter-screen; cell reporter, cycloheximide protein synthesis inhibition counterscreen; AID 2314; 12% of 300,000 active; max response, %; in the data active = max response mostly above about 13%, no sharp cut-off; inactive = mostly below about 14%; note: read at 38.3 µM for the half of the compounds with a filed dose; 0% is about no effect
# Shiga toxin inh: inhibitors of Shiga toxin in Vero cells | Vero cells, Shiga toxin protein synthesis inhibition reporter | inhibition, % at 38.7 µM | 9.2% of 290,000 active; in the data active = inhibition mostly above about 28%, no sharp cut-off; inactive = mostly below about 43%; note: 0% is about no effect
# LmPK inh: inhibitors of Leishmania mexicana pyruvate kinase; Q27686; purified LmPK, Kinase-Glo ATP luminescence, 1 h; Potency, µM (doses to about 57.5 µM), for inactives: at the top dose activity change, negative = inhibition, usual class: inhibitors; 0.37% of 290,000 active; AID 1721; note: potency is the fitted concentration of half-maximal effect; % is set by controls: 0 for no effect and ±100 for the full control effect
# Target sequence (Q27686 whole entry, looked up): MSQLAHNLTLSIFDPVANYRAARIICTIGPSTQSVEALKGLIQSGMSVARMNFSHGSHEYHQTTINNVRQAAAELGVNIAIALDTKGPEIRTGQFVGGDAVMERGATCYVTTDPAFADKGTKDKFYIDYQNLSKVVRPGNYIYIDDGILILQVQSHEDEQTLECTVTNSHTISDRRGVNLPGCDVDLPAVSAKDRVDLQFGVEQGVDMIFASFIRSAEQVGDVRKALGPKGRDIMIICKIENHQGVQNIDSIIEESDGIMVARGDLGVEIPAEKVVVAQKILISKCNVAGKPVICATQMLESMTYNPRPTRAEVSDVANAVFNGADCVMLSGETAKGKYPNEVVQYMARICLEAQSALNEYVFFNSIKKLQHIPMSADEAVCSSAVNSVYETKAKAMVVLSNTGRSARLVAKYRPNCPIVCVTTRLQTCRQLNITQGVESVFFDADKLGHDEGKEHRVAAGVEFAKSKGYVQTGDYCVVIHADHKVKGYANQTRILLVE
#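 Kinase-Glo luminescence read after 1 h RT reaction of 0.1 nM LmPK with 0.5 mM PEP and 0.1 mM ADP. Activity scaled between uninhibited and enzyme-free controls.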
# Pf growth 96h: P. falciparum growth inhibition at 96 hours; AID 504834; Potency, µM (highest dose often 28.7 µM), without a hit: at the highest dose activity change, negative = inhibition, usual class: inhibitors; P. falciparum luciferase reporter growth, 96 h; 6.9% of 320,000 active; note: potency is the fitted concentration of half-maximal effect; % is set by controls: 0 for no effect and ±100 for the full control effect
#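 Readout is luminescence from an integrated firefly luciferase in P. falciparum. Red cells, 2% hematocrit and 0.05% parasitemia final, were cultured with compound through two parasite generations (96 hours) at 37 C, 5% CO2.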
# Starred values were filed as active, the others as inactive; ? = inconclusive; / = not tested or not shown; [ ] = dose if it differs, or a comment. Rows were chosen to be rich in hits. Some 22% of all compounds tested hit in one or more screens of this group. Unless noted, calls come from the whole dose curve; as a rule, active = well fitted inhibition curve with a large enough effect; inconclusive = small, poorly fitted or top-dose-only effect, or another doubt; inactive = no such curve, though single readings can be large or run the other way.
SMILES,Pf growth 48h,Cycloheximide cs,Shiga toxin inh,LmPK inh,Pf growth 96h
CCc1ccc(CNCc2ccc(OCC(O)CN(C)Cc3ccccc3)cc2)nc1 (stereo not given),?,-1.5,-14.1,7.2%,?
CC(=O)/C=C\c1cn(-c2ncc(C(F)(F)F)cc2Cl)c2ccccc12,?,-3.5,10.9,-1.8%,10.4µM*
Cn1cccc1C(=O)C(=O)Nc1ccccc1,211.2%,42.6*,90.9*,15.8µM*,110.6%
O=C(Oc1ccc(Cl)cc1)N1CCCCC1,30.9%,34.9*,49.0*,-4.1%,-3.7%
CCCCCCC(O)(c1ccccc1)C(CN1CCOCC1)c1ccccc1 (stereo not given),3.29µM*,1.2,-10.5,1.1%,2.8%
O=C(N/N=C/c1cccc2ccccc12)c1cccnc1,/,29.2*,38.9*,-0.7%,11.6%
C/C(=C\C(=O)c1ccccc1)Nc1ccc(Br)c(Cl)c1,60.1%,22.6*,97.8,-0.1%,65.6%
O=[N+]([O-])c1ccc(O)c(/C=N/Nc2ccccn2)c1,2.94µM*,22.5*,28.8,8.6%,?
CCCOP(=O)(c1ccc(N(C)C)cc1)C(O)c1ccc(Br)cc1 (stereo not given),-23.2%,-2.1,-5.7,-1.7%,?
O=C(Nc1ccc(OC(F)(F)F)cc1)Nc1cccnc1,?,31.5*,69.5*,-21.5%,10.4µM*
CCOc1ccccc1C(=O)N/N=C/c1c[nH]c2ccccc12,-0.3%,17.3,17.0,-2.2%[11.5 µM],?
Brc1ccc(/C=N/Nc2ncnc3c2cnn3Cc2ccccc2)cc1,?,-1.2,17.2,-2.8%,-4.3%
CN(C)S(=O)(=O)c1ccc(C(=O)Nc2ccc(F)cc2F)cc1,11.9%,8.0,15.3,0.5%,15.4%
COCCNC(=S)N/N=C(\C)c1ccccc1OC,?,-2.4,-2.1,1.3%,?
CCC(C)C(NC(N)=O)C(=O)Nc1ccc(C(=O)OC)cc1 (stereo not given),80.1%,4.9,1.8,2.0%,-9.6%
CN(C(=O)c1ccc(Cl)c([N+](=O)[O-])c1)C1(C)CCS(=O)(=O)C1 (stereo not given),4.9%,/,/,/,6.0%
Cc1cc(S(=O)(=O)Nc2ccc(F)cc2)c(C)s1,9.0%,-1.6,29.2,5.6%,/
COc1ccc(C)cc1-n1nnnc1SCC(=O)NC1CCCC1,?,/,/,/,44.0%
COc1ccc(C(=O)Nc2ccc3oc(-c4cccc(Cl)c4)cc(=O)c3c2O)cc1,?,6.3,2.2,8.4%,?
CN(C)CCC=C1c2ccccc2C(C)(C)c2ccccc21,?,/,/,/,6.75µM*
Cc1oc(-c2ccccc2)nc1C(=O)O,-77.2%,-1.8,7.8,3.3%,0.0%
COCCn1c(-c2ccc(OC)cc2)c(-c2ccc(OC)cc2)oc1=O,8.28µM*,-1.5,-7.0,10.3%,13.1µM*
Cc1cc(N2CCOCC2)ccc1/C=C1\NC(=O)N(CC(=O)Nc2ccc(F)cc2)C1=O,57.5%,22.7*,90.6*,1.4%,2.94µM*
N#Cc1ccc(CSCC(=O)O)cc1,10.2%,-1.5,-12.4,-3.1%,-5.6%
CCN(CC)S(=O)(=O)c1cc(C(=O)Nc2cc(Cl)ccc2N2CCN(C)CC2)ccc1Cl,/,-3.9,-13.7,2.2%,2.62µM*
SMILES,Pf growth 48h,Cycloheximide cs,Shiga toxin inh,LmPK inh,Pf growth 96h
CCOC(=O)c1cnn(-c2ccccc2)c1-n1cccc1C(=O)C(=O)Nc1ccccc1C(F)(F)F,13.1µM*,0.2,-15.2,6.5%,14.7µM*
CC(C)n1c(-c2ccc(C(C)(C)C)cc2)n[nH]c1=S,31.6%,-4.5,-4.4,8.91µM*,32.6%
O=C(Cc1ccccc1[N+](=O)[O-])OCC(=O)N1CCN(c2ccccc2)CC1,2.4%,/,/,/,7.4%
Cc1cccc(NCc2cccc3ccccc23)n1,-8.5%,41.1*,54.4,-0.4%,?
NNC(=O)COc1ccc(-c2n[nH]c(C(F)(F)F)c2-c2ccc(Br)cc2)c(O)c1,9.28µM*,-2.5,11.3,1.0%,8.28µM*
CCn1cc(C(=O)N[C@H](C(=O)NC(C)(C)CO)C(C)C)c(=O)c2cc3c(cc21)OCO3,?,-4.6,-7.3,0.9%,8.28µM*
Cc1nc(SCC(=O)NCCc2ccc(Cl)cc2)nc(C)c1C,22.8%,-4.6,-25.1,0.8%,12.7%
CC(=O)Oc1cccc(NC(=O)c2ccc3c(c2)C(=O)N(CC(C)C)C3=O)c1,21.4%[0.00184 µM],28.1*,127.7*,-1.2%,199.3%
